# Source: PubChem (SRMLSC)
# PMK inhibit – S. pneumoniae PMK inhibition | purified PMK, PK/LDH-coupled NADH absorbance 340 nm | inhibition, % at 10 µM | 65,000 tested, 0.49% active;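 active means top-ranked compounds by inhibition in the single 10 µM screen, taking a fixed number of the strongest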;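 further: 0% = full reaction with DMSO carrier and 100% = background rate without enzyme reaction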
# NADH enzymes – blocks coupling enzymes of NAD/NADH assays | IC50, µM (series often up to 10 µM), inactives show top-dose inhibition | 65,000 tested, 0.02% active | coupled PK/LDH NADH assays, four targets | AID 774;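 active means single-dose screening hits from any of four coupled enzyme assays that gave an IC50 when retested across doses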;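 further: the DPM-DC format reads NADH fluorescence rather than 340 nm absorbance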
# Spn MK inh – S. pneumoniae mevalonate kinase inhibition; purified MK, PK/LDH-coupled NADH absorbance 340 nm; AID 555; 65,000 tested, 0.48% active; inhibition, % at 10 µM;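 active means ranked among the strongest by inhibition in the single 10 µM screen, a fixed top-ranked set picked for dose follow-up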
# A340 absorber – absorbance at 340 nm | compound absorbance at 340 nm, fold over control | 65,000 tested, under 10 active | AID 708 | fold change at 10 µM;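 active means at 10 µM dose, initial 340 nm absorbance at least 2 fold that of control wells; inactive means change under 2 fold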;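 further: initial absorbance extrapolated from kinetic A340 decline of NADH oxidation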
# Fluor 339 460 – intrinsic fluorescence of library compounds, ex339/em460 – biochemical, MLSMR library, data from DPM-DC assay, artefact control, profiling panel; 65,000 tested, 5.5% active; compound autofluorescence, ex339/em460 nm, NADH buffer; active compounds read high; 1 = no-compound wells, NADH background; fluorescence fold increase at 10 µM;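 active means at 10 µM, mean starting fluorescence two-fold or more over control wells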;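 further: signal is the first read of a kinetic run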
# Spn DPM-DC inh – S. pneumoniae DPM-DC inhibition | purified DPM-DC, PK/LDH coupled NADH fluorescence | calls only at 10 µM | 65,000 tested, 0.49% active | AID 556;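 active means the 320 compounds with the highest percent inhibition in the single-dose primary screen, excluding strongly autofluorescent ones, cut at about 32% in these data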;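 further: kinetic rate of NADH fluorescence loss reporting ADP formed by the decarboxylase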
# Active calls of the source: *; i = inactive; nt = not tested or not shown; + = active, no number; [ ] = another dose, or the depositor's remark. Only some compounds are listed: those with a hit (about 6.5% of all), similar ones and a draw of the others.
SMILES,PMK inhibit,NADH enzymes,Spn MK inh,A340 absorber,Fluor 339 460,Spn DPM-DC inh
CC(C)n1c(C(=O)OCC(=O)NCc2ccc3c(c2)OCO3)cc2sccc21,0,4%,12,1.1,1.1,i
Cc1cccn2c(=O)c3cc(C(=O)N4CCCc5ccccc54)n(C)c3nc12,12,2%,2,1,1.3,i
COc1ccc(S(=O)(=O)Nc2cc(C(=O)NCCC(C)C)ccc2N2CCOCC2)cc1,17,9%,9,0.99,1.1,i
COC(=O)Cc1c(C)c2ccc(OCC(C)=O)c(C)c2oc1=O,8,7%,6,1.1,3.8*,nt
COc1ccccc1Oc1c(C)oc2cc(OC(=O)c3ccco3)ccc2c1=O,8,12%,8,1,2.6*,i
COCC(=O)N(Cc1cc2cc(OC)ccc2[nH]c1=O)c1ccccc1,0,3%,8,1,2.7*,i
CCCCC(CC)Cn1c(N)c(C#N)c2nc3ccccc3nc21 (stereo not given),12,8%,3,1,5*,nt
CC(C)(C)NC(=O)CN(Cc1cccnc1)C(=O)c1csnn1,15,8%,8,1,1.1,i
CC1(C)CC(n2c(NCCO)nc3c(c2=O)C2(CCCC2)Cc2ccccc2-3)CCO1 (stereo not given),17,12%,6,1.1,2*,nt
CC(=O)Nc1ccn(-c2ccccc2)n1,1,2%,11,1,1.1,i
O=C(Nc1ccc(N2CCOCC2)cc1)C1CC1,0,2%,5,0.99,1,i
COc1cc(NC(=O)c2cc3ccccc3o2)c(OC)cc1Cl,10,8%,5,1.1,2.2*,nt
Cn1nc(-c2ccc(Cl)cc2)c2cc(C(=O)NCCCN3CCCC3)sc21,6,6%,6,1.1,2.1*,nt
CCn1c(SCC(=O)Nc2ccc(NC(C)=O)cc2)nnc1C1CC1,19,10%,7,0.98,1.1,i
Nc1c(C(=O)NCC2CCCO2)c2nc3ccccc3nc2n1-c1ccccc1 (stereo not given),15,8%,0,1.1,4.9*,nt
CC(=O)c1ccc(OCC(O)CN(C)Cc2cccs2)cc1 (stereo not given),10,14%,27,1,1.1,i
O=C(CN1CCN(c2ncccn2)CC1)Nc1ccccc1-n1cccc1,0,3%,34,0.99,1,i
COc1ccc2[nH]c(=O)c(CN(C)C(=O)c3ccncc3)cc2c1,0,4%,5,1.1,2*,i
O=C1NCCN1C(=O)N(c1ccccc1)c1ccccc1,13,8%,10,1,1.1,i
Cc1cccc(NC(=O)c2sc3nc(-c4ccccc4)cn3c2C)n1,5,2%,0,1,1.2,i
CCc1cc2c(=O)c(-c3nc4ccccc4n3C)c(C(C)C)oc2c(CN2CCN(C)CC2)c1O,19,13%,6,1.1,2.2*,nt
CCOC(=O)N1CCC2(CC1)CC(=O)c1c(ccc3oc(C(=O)O)c(C)c13)O2,10,4%,9,1,3.4*,nt
N#CCSC1=Nc2ccccc2C2=NC(CCC(=O)N3CCN(c4ccccc4)CC3)C(=O)N12 (stereo not given),13,4%,0,1.1,1.2,i
CC(C)=CC(=O)Nc1ccc(Br)cc1,+,5%,14,0.97,1.1,i
CCCCn1c(NC(=O)CC)c(C#N)c2nc3ccccc3nc21,19,7%,9,1,3*,nt
SMILES,PMK inhibit,NADH enzymes,Spn MK inh,A340 absorber,Fluor 339 460,Spn DPM-DC inh
CCOc1ccc(CCN2C(=O)C3C4C=CC(C4)C3C2=O)cc1OCC (stereo not given),0,2%,7,0.98,1,i
O=C(NC1CCCC1)C1CCCN1C(=O)Nc1ccc(Cl)cc1 (stereo not given),0,2%,7,1,1.1,i
Cc1cc2oc(=O)cc(C)c2cc1NC(=O)CCC(=O)O,5,11%,9,0.99,2.5*,i
COc1ccc(-c2cn3cccnc3n2)cc1NC(=O)CC(C)C,14,7%,0,1.1,5.2*,nt
CCOC(=O)c1c(NC(=O)c2cccs2)sc2c1CC(C)(C)OC2,3,6%,9,1.1,2.1*,i
Cc1ccc(S(=O)(=O)c2cc3c(=O)n4ccccc4nc3n(CC3CCCO3)c2=N)cc1C (stereo not given),14,3%,3,1,2.2*,+[fluoresces]
CCn1c(-c2ccsc2)nc2c1c(=O)[nH]c(=O)n2Cc1ccccc1,14,5%,0,1,1.1,i
O=S1(=O)NC2CCCCCN2c2ccc(F)cc21 (stereo not given),9,11%,0,1.1,3.6*,i
CCN(CC)CC(=O)Nc1c(C)cc(C)cc1C,nt,nt,8,nt,1.1,nt
CCCCCNC(=O)c1c(N)n(/N=C/c2ccco2)c2nc3ccccc3nc12,8,4%,5,1,1.5,i
Cc1cccc2cc(C#N)c(SCC(=O)N3CCC(C)CC3)nc12,14,8%,6,1,1.1,i
c1nc2sc3c(c2c2nnnn12)CCC3,12,10%,8,1,2.1*,nt
O=C(CSc1nc2ccccc2n1-c1ccccc1)NCC1CCCO1 (stereo not given),3,7%,7,1.1,1.1,i
CCn1c(COc2ccccc2C)nnc1SCC(=O)CC(=O)Nc1ccccc1,9,4%,3,1,1.1,i
CN(C)C(=O)Nc1cnc2ccccc2c1,0,13%,0,1,0.59,+
COc1nc(-c2ccccc2)ccc1-c1noc(-c2ccccc2)n1,6,2%,1,1.1,1.8,i
O=C(CN1C(=O)c2ccccc2C1=O)Nc1ccccc1C(=O)N1CCCC1,21,3%,4,0.98,1,i
CCOc1ccc(NC(=O)C2CSC(c3ccncc3)=N2)cc1 (stereo not given),0,2%,3,1,1.1,i
Cc1cc2nn(-c3cccc4ccccc34)nc2cc1N,12,13%,14,1.2,3.6*,nt
Cc1ccc(Cl)cc1N1CCN(C(=O)c2cc3c(=O)n(C)c4ccccc4c3n2C)CC1,12,8%,9,1,1.1,i
CCN(CC)Cc1c(O)ccc2c(-c3ccccc3)cc(=O)oc12,10,9%,7,1.1,2.1*,nt
O=C(NCCO)c1nc(NCCO)c2ccccc2n1,11,7%,5,1.1,1.1,i
CC1CC(C)CN(CCCNC(=O)c2ccc3c(c2)NC(=O)C(N2CCCCC2)S3)C1 (stereo not given),0,1%,0,1,1.1,i
